The record followed here is PubChem BioAssay (NCATS).

The target in experiment [1] is Glutaminase kidney isoform, mitochondrial (Homo sapiens) (UniProt O94925). Description: qHTS for Inhibitors of Glutaminase (GLS): LOPAC Validation (AID 624146). Further: nearly all actives have a fitted effect of over 60% in size. Further: potency means the concentration at half of the fitted maximal effect. The method in brief: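 hKGA in 45 mM KH2PO4 (pH 8.2), 0.02% Tween-20 with compound, then 1mM L-Glutamine (stock as added) plus glutamate oxidase/HRP/Amplex red coupling mix. Fluorescence read initially and after 30 min at RT; signal change reflects glutamate formation.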

The nature of experiment [2]: qHTS of Trypanosoma Brucei Inhibitors: LOPAC Validation (AID 624147). A digest of the protocol: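 In this concentration-response screen, enzyme-free wells defined baseline while DMSO plates tracked drift. Each reaction combined TbPYK, substrate, compound and 130 uM ADP for 45 min at room temperature. Kinase-Glo Plus luminescence gave the signal.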
Experiment [3] concerns the target Glucagon-like peptide 1 receptor (Homo sapiens) (UniProt P43220). Description: qHTS of GLP-1 Receptor Agonists: LOPAC Validation (AID 624148).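 Further: higher luminescence signal means agonism.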 The method in brief:
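HEK293 cells stably co-expressing a cAMP-responsive luciferase reporter and a hypersensitive GLP-1R were plated 12 h at 37 °C and exposed to compounds for 4-6 hr at 37 °C, 5% CO2. Luminescence was read 12 min after adding detection reagent.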
Background: Quantitative high-throughput screening tests each substance at several concentrations.

The nature of experiment [4]: qHTS of Nrf2 Activators: LOPAC Validation (AID 624149). A digest of the protocol:
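Following overnight seeding in 5% FBS OPTI-MEM, AREc32_Fluc cells receive compounds for a 24 hr incubation at 37 deg C with 5% CO2. Steady-Glo is added, and after 30 min at RT luminescence is recorded.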

The nature of experiment [5]: HTS Assay for Allosteric Antagonists of the Human D2 Dopamine Receptor: Hit Validation in HTRF (AID 624455).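 Further: stable D1 dopamine receptor cell line scored for blocking the D1 response.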 A digest of the protocol: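 Validation of hits used D1 receptor stably expressed in cells with HTRF detection of response inhibition; origin screen measured calcium flux following EC80 dopamine in a force-coupled, inducible Hek293 Trex D2 cell line.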

Records with an inconclusive call do not appear. Where a call stands in place of a potency, no number is given. Active and inactive are the calls of the source. The call rests on the fitted dose curve; in most records, active means well fitted curve in the direction sought with a large enough effect; inconclusive means small, poorly fitted or top-dose-only effect, or another doubt; inactive means no such curve, though single readings can be large; an effect the other way counts as inactive or inconclusive.

Chain of Glutaminase kidney isoform, mitochondrial (Homo sapiens) (O94925 whole entry, looked up, canonical isoform): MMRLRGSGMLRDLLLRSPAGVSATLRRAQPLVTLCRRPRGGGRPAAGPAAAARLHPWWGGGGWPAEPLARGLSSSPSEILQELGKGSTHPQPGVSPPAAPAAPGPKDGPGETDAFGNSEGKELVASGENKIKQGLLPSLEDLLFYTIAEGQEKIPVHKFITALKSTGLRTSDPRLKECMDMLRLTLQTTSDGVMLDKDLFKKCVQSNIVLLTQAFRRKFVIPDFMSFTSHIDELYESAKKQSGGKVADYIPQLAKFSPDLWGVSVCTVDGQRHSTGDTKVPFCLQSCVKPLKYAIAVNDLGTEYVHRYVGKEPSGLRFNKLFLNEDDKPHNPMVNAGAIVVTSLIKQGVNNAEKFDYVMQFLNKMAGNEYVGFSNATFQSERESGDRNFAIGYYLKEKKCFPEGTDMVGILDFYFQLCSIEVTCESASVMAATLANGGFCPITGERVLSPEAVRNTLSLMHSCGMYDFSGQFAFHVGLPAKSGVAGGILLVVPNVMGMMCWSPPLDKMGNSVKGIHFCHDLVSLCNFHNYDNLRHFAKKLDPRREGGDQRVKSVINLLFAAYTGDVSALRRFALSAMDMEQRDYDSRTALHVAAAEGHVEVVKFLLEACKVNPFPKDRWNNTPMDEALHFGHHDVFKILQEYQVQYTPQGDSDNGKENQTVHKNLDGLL
Chain of Glucagon-like peptide 1 receptor (Homo sapiens) (P43220 whole entry, looked up): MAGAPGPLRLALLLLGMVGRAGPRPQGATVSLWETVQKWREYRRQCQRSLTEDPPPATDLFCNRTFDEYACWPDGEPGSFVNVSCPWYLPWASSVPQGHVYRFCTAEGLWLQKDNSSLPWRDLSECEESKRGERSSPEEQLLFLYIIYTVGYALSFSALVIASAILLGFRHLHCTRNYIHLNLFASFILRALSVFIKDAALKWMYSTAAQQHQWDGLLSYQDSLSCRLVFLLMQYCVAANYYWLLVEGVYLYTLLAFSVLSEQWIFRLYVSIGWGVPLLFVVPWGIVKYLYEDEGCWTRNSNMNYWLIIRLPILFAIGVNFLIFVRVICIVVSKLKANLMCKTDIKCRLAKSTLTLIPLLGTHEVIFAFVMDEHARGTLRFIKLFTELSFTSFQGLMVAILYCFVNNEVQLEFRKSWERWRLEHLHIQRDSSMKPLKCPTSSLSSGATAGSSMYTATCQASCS

For `CN(C(=O)Cc1ccc(Cl)c(Cl)c1)C(CN1CCCC1)c1cccc(OCC(=O)O)c1` (centres undefined), the Potency result in experiment [1], in experiment [2], in experiment [4] and in experiment [5] was “inactive” each time. Further, the call in experiment [3] was inactive.
`CCCN1CC[C@@H]2c3cc(O)ccc3CC[C@@H]21`: the Potency result in experiment [2] and in experiment [4] was “inactive” throughout. Further, the outcome in experiment [3] was inactive.
Take `C[C@H](N)Cc1cccc(C(F)(F)F)c1`: the Potency result in experiment [1], in experiment [4] and in experiment [5] was “inactive” each time. The molecule was classed as inactive in experiment [3].
`CN1CCc2cc(O)cc3c2[C@H]1Cc1ccc(O)c(O)c1-3`: the Potency in experiment [1] was 2240 nM (active). The molecule was called inactive in experiment [3]. Moreover, in experiment [4], the Potency entry is “inactive”.
As for `Cc1cc([C@@H]2CCCN2C)on1`, the Potency result in experiment [1], in experiment [4] and in experiment [5] was “inactive” each time. Besides, the molecule was classed as inactive in experiment [3].
